# Experimental data as given in PubChem BioAssay.
# Activity calls are given as the source filed them. Unless noted, the rule behind the calls is not given here.
# Tests used:
# [1] = system: XIP peptide (Xip251-270) binding; test: XIP fragment 251-270 binding compounds – biochemical, small-molecule microarray, fluorescence 635/667 nm, 0.1 µg/mL protein, primary screen (AID 1182); details: fluorescent protein binding, 635 nm, higher = more signal, called active from +8 up or from −8 down
# XIP peptide (Xip251-270) = test: compounds binding XIP fragment 251-270 – biochemical, small-molecule microarray, fluorescence 635/667 nm, 0.5 µg/mL protein, primary screen (AID 1183); details: fluorescence 635 nm, higher = more signal
# [2] = blood-stage malaria parasite viability loss – strain 3D7, DAPI fluorescence, 100 nL, primary screen (AID 1184);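 note: parasites grown inside human red blood cells in medium with human serum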; details: P. falciparum 3D7 growth, 3 d, higher = more signal
# [3] = target: Homeobox protein Hox-A13 (Mus musculus) (UniProt Q62424); test: disruptors of Hoxa13 oligonucleotide interaction – biochemical, fluorescence polarization, labeled oligonucleotide, primary screen (AID 1185); details: Hoxa13:DNA binding, 15 min, higher = more signal, called active from +8 up or from −8 down
# [4] = blockers of DNA damage checkpoint Chk1 activation – imaging, HeLa, hydroxyurea, phospho-Chk1 antibody, percent positive cells, primary screen (AID 1186); details: hydroxyurea-induced phospho-Chk1 immunofluorescence imaging, higher = more signal
# [5] = blockers of DNA damage checkpoint Chk1 activation – imaging, HeLa, hydroxyurea, phospho-Chk1 nuclear intensity, primary screen (AID 1187); details: hydroxyurea-induced phospho-Chk1 immunofluorescence imaging, higher = more signal
# Sequence of Homeobox protein Hox-A13 (Mus musculus) (Q62424 whole entry, looked up): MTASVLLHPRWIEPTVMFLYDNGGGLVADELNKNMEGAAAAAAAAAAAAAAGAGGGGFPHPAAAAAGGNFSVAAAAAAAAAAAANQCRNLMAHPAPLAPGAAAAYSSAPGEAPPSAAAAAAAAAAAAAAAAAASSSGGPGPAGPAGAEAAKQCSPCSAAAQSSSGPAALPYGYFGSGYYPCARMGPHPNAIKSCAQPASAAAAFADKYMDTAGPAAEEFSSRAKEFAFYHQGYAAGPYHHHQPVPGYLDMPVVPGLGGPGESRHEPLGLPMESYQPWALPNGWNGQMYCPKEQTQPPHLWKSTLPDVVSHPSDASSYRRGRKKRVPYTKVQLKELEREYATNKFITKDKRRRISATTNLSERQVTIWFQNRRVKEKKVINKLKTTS
Structure (SMILES),composite z-score [1],composite z-score (XIP peptide (Xip251-270)),z-score [2],z-score [3],z-score [4],z-score [5]
COc1ccc(CCNC(=O)[C@@]2(C)c3ccccc3C(=O)N(Cc3cc(F)cc(C(F)(F)F)c3)[C@H]2c2ccc(CO)cc2)cc1,0.17 (inactive),0.464,-1.49,-4.2 (inactive),0.027 (inactive),0.116 (inactive)
C=CCOC(=O)[C@@H]1[C@H]2C(=O)O[C@H](c3ccccc3)[C@H](c3ccccc3)N2[C@H](c2ccc(OCCOC(=O)[C@@H]3C[C@@H]4C(=O)N[C@@H](CCCCN(C)C)C(=O)N4[C@@H]3c3ccc(O)cc3)cc2)[C@@]12C(=O)Nc1ccc(I)cc12,1.45 (inactive),0.783,-0.369,5.96 (inactive),-0.0333 (inactive),0.121 (inactive)
COC(=O)[C@@]1(Cc2ccc(F)cc2)[C@H]2c3cc(C(=O)N4CCCC4)n(Cc4ccc(C)o4)c3C[C@H]2CN1C(=O)c1ccccc1,0.205 (inactive),0.705,-1.14,-4.22 (inactive),-0.289 (inactive),-0.163 (inactive)
CC1CC/C=C\[C@H]2OC34C=CCN(c5ccc(Cl)cc5)C(=O)[C@H]3N(CCO)C(=O)[C@]4(C)C2C(=O)O1 (stereo partly drawn),1.21 (inactive),0.18,-0.515,-4.66 (inactive),-0.0711 (inactive),-0.271 (inactive)
CO[C@H]1O[C@H](CO)[C@@H](OC(=O)Nc2ccc(Br)cc2)[C@H](OC(=O)c2cc3ccccc3[nH]2)[C@H]1OC(=O)c1cc2ccccc2[nH]1,1.36 (inactive),0.716,-1.64,-2.09 (inactive),-0.547 (inactive),-0.872 (inactive)
CC(C)(C)C(=O)N[C@@H](c1ccc(Cl)cc1)[C@]1(C)C[C@H]1C1CCCCC1,0.398 (inactive),0.837,-0.827,2.32 (inactive),-1.19 (inactive),-0.627 (inactive)
CC(C)(C)OC(=O)CC[C@@]1(C(N)=O)N=C(c2ccc(OCCCO)cc2)O[C@@H]1c1ccccc1,0.222 (inactive),0.355,-0.589,-3.33 (inactive),0.335 (inactive),-0.0302 (inactive)
O=C1c2ccccc2[C@@]2(Cc3ccccc3N(CCN3CCOCC3)C2=O)[C@H](c2ccc(CO)cc2)N1Cc1ccccc1,-0.178 (inactive),0.206,-0.119,-0.421 (inactive),-0.305 (inactive),-0.0278 (inactive)
COC(=O)[C@@]1(Cc2ccc(F)cc2)[C@H]2c3cc(C(=O)N(C)C)n(Cc4ccc(S(C)(=O)=O)cc4)c3C[C@H]2CN1C(=O)c1ccccc1,1.46 (inactive),0.788,-0.589,-4.58 (inactive),0.144 (inactive),0.0541 (inactive)
CC(C)N1C(=O)[C@@]2(Cc3ccccc31)c1ccccc1C(=O)N(C1CCCCC1)[C@H]2c1ccc(CO)cc1,-0.091 (inactive),0.709,-0.288,-0.666 (inactive),-0.0292 (inactive),0.029 (inactive)
O=C1OCC=C[C@H]2OC34C=CCN(CCN5CCOCC5)C(=O)[C@H]3N(CCCO)C(=O)[C@@H]4[C@@H]12 (stereo partly drawn),-0.0676 (inactive),-0.0046,-1.83,-4.01 (inactive),0.2 (inactive),0.099 (inactive)
CCOC(=O)[C@H]1C/C=C/C[C@H](C(=O)OCC)C(=O)O[C@H]2[C@@H](OC)O[C@H](CO)[C@@H](OC(=O)Nc3ccc(C#N)cc3)[C@@H]2OC1=O,1.09 (inactive),0.84,-2.07,-1.69 (inactive),-0.892 (inactive),-1.88 (inactive)
CC(C)(C)OC(=O)CC[C@]1(C(=O)O)N=C(c2ccc(OCCCO)cc2)O[C@H]1c1ccccc1N=[N+]=[N-],1.25 (inactive),0.907,-0.164,-5.39 (inactive),0.0751 (inactive),-0.136 (inactive)
C#CCN(CC=C(C)C)[C@H](CO)c1ccccc1,0.102 (inactive),-0.564,-1.34,-0.2 (inactive),0.557 (inactive),0.457 (inactive)
Cc1ccc(S[C@]2(C(=O)NCCN3CCOCC3)CC(=O)N(Cc3ccccc3)[C@@H]2c2ccc(CO)cc2I)cc1,0.302 (inactive),0.0473,-1.44,-1.69 (inactive),-0.0659 (inactive),0.184 (inactive)
COC(=O)[C@@]1(Cc2ccc(OC)cc2)[C@H]2c3cc(C(=O)N4CCCC4)n(Cc4ccccc4)c3C[C@H]2CN1C(=O)c1ccccc1,0.738 (inactive),0.0127,-1.5,-3.78 (inactive),0.212 (inactive),0.07 (inactive)
[N-]=[N+]=NCc1ccccc1[C@H]1OC(c2ccc(OCCCO)cc2)=N[C@@]1(Cc1ccccc1)C(=O)NCc1ccccc1,0.212 (inactive),0.471,-2.49,2.55 (inactive),-0.287 (inactive),-0.083 (inactive)

Structure (SMILES),composite z-score [1],composite z-score (XIP peptide (Xip251-270)),z-score [2],z-score [3],z-score [4],z-score [5]
COC(=O)[C@@]1(Cc2ccccc2)[C@H]2c3cc(C(=O)N(C)C)n(CCSCCO)c3C[C@H]2CN1C(=O)c1ccccc1,0.115 (inactive),0.443,-0.522,-4.76 (inactive),0.585 (inactive),0.248 (inactive)
C=CCN1C(=O)[C@]2(O[C@H](CCO)[C@@H]([Si](C)(C)c3ccc(OC)cc3)[C@@H]2C)c2cc(N3CCCCC3=O)ccc21,0.238 (inactive),0.732,-2.66,-6.28 (inactive),-0.147 (inactive),-0.56 (inactive)
COc1ccc([Si](C)(C)[C@H]2[C@H](CC(=O)N3Cc4ccccc4C[C@H]3CO)O[C@@]3(C(=O)N(Cc4ccc(N5CCC5=O)cc4)c4ccccc43)[C@@H]2C)cc1,0.0316 (inactive),0.817,-1.95,-3.83 (inactive),-0.176 (inactive),-0.0862 (inactive)
C=CC[C@]1(C(=O)N2CCCCC2)N=C(c2ccc(OCCCO)cc2)O[C@H]1c1ccccc1,0.754 (inactive),0.807,-2.03,-5.69 (inactive),-0.0473 (inactive),0.452 (inactive)
C=CCC(OC(C)=O)[C@@H]1[C@@H](N(Cc2cccc3ccccc23)C(=O)c2ccc(-c3ccccc3)cc2)c2cc(OCCCO)ccc2N1C(=O)Cc1ccc(OC)cc1 (stereo partly drawn),-0.162 (inactive),0.637,-1.17,-1.15 (inactive),-0.302 (inactive),-0.0837 (inactive)
CCCCCN1CC=CC23O[C@@H]4/C=C\CCCOC(=O)C4[C@H]2C(=O)N(CCCO)[C@@H]3C1=O (stereo partly drawn),1.75 (inactive),0.772,-0.332,-5.09 (inactive),-0.297 (inactive),-0.426 (inactive)
COC(=O)[C@@]1(Cc2ccccc2)[C@H]2c3cc(C(=O)N4CCCC4)n(CC4CC4)c3C[C@H]2CN1C(=O)c1ccccc1,0.258 (inactive),0.628,-1.79,-5.17 (inactive),0.874 (inactive),0.76 (inactive)
CCCCC(O)C1C=CC2C(=O)N(c3ccccc3)C(=O)C2N1Nc1ccccc1F (stereo not drawn),0.335 (inactive),0.744,1.01,-3.4 (inactive),0.772 (inactive),-0.0522 (inactive)
COC(=O)[C@@]1(Cc2ccc(F)cc2)[C@H]2c3cc(C(=O)N(C)C)n(Cc4nc5ccccc5[nH]4)c3C[C@H]2CN1C(=O)c1ccccc1,0.642 (inactive),0.817,-0.593,-3.68 (inactive),-0.11 (inactive),-0.0626 (inactive)
C[N+](C)(C)CCCCNC(=O)[C@H]1C[C@H]2C(=O)N[C@@H](Cc3ccccc3)C(=O)N2[C@H]1c1ccc(O)cc1,1.17 (inactive),-0.229,0.498,-1.49 (inactive),0.671 (inactive),0.345 (inactive)
C=C(C)C1C(=C)CN([C@H](CO)c2ccccc2)C1=O (stereo partly drawn),-0.389 (inactive),-0.149,-0.977,-2.61 (inactive),-0.347 (inactive),-0.339 (inactive)
O=C1NCC(=O)N2[C@@H]1C[C@@H](C(=O)O)[C@H]2c1cccc(OCCO)c1,6.39 (inactive),1.02,0.0934,-1.39 (inactive),-0.467 (inactive),-0.367 (inactive)
C=CCNC(=O)[C@@H]1[C@H]2C(=O)O[C@H](c3ccccc3)[C@H](c3ccccc3)N2[C@H](c2ccc(OCCO)cc2)[C@@]12C(=O)Nc1ccc(C#Cc3ccc(OC)cc3)cc12,1.37 (inactive),0.792,-2.28,-1.61 (inactive),0.166 (inactive),0.143 (inactive)
[N-]=[N+]=NCc1ccccc1C[C@@]1(C(=O)NCC(O)CO)N=C(c2ccc(OCCCO)cc2)O[C@@H]1c1ccccc1N=[N+]=[N-] (stereo partly drawn),1.78 (inactive),0.384,-2.37,-1.72 (inactive),-0.0225 (inactive),0.105 (inactive)
CN(C)CCCC[C@@H]1NC(=O)[C@H]2C[C@@H](C(=O)NCCCCCNC(=O)CS)[C@@H](c3cccc(OCCO)c3)N2C1=O,1.2 (inactive),0.567,-0.103,-3.25 (inactive),-0.244 (inactive),-0.144 (inactive)
O=C1OCCC=C[C@H]2OC34C=CCN(CCN5CCOCC5)C(=O)[C@H]3N(CCCCCCO)C(=O)[C@@H]4C12 (stereo partly drawn),0.995 (inactive),0.091,-0.0217,-5.15 (inactive),-0.334 (inactive),-0.109 (inactive)
